# In article PMC4336329 (PLoS ONE, 2015):
# Out of some 310,000 compounds screened, about 14,000 (4.5%) showed an effect of 50% or more. The effect is printed as a negative number. What follows is part of a selection rich in strong results, with near analogues and random picks from the rest.
# Molecular target: human ether-à-go-go-related gene (hERG) potassium channel (human, UniProt Q12809)
# Assay: primary screen, population patch clamp on CHO cells stably expressing hERG; higher = less effect of the substance
# 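Also: peak tail current of the secondary pulse compared with the same well before compound.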
# human ether-à-go-go-related gene (hERG) potassium channel, sequence (Q12809 whole entry, looked up): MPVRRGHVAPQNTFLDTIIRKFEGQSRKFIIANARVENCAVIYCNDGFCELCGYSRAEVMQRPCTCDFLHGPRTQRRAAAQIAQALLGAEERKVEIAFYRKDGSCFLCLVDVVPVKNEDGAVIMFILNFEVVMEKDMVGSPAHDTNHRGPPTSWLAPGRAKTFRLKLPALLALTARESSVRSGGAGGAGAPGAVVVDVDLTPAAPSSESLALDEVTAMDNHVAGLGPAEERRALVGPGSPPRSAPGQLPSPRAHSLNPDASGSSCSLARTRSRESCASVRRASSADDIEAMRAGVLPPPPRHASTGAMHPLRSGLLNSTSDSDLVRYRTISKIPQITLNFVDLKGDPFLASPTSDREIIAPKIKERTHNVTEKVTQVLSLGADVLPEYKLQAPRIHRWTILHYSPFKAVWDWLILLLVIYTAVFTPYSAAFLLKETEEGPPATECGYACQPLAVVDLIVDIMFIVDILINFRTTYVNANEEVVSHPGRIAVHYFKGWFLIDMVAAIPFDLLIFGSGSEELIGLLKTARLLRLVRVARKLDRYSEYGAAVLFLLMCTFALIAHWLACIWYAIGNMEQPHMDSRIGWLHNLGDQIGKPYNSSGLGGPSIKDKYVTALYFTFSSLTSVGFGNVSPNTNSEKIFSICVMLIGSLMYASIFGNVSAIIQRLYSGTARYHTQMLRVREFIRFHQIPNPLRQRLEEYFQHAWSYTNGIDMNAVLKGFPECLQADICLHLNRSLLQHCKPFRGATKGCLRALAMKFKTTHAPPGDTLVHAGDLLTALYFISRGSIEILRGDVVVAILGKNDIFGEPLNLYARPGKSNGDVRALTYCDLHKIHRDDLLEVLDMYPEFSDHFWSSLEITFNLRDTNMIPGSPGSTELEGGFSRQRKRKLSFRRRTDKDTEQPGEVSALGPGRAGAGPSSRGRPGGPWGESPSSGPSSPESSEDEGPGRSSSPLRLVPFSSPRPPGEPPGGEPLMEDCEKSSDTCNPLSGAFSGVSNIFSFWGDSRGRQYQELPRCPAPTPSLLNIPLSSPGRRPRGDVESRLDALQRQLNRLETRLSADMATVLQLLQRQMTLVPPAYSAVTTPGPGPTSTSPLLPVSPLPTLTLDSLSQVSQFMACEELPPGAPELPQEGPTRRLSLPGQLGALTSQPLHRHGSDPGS
row,SMILES,"hERG current change (%, negative = inhibition) at 10uM [%]"
1,Cc1ccc(NC(=S)NNC(=O)c2ccc(N3CCOCC3)c([N+](=O)[O-])c2)cc1Cl,6.24
2,COc1cccc(NC(=S)N(CCN2CCCCC2)Cc2ccco2)c1,-43.9
3,CC1CCCC(C)N1CCNC(=O)CCn1nc(-c2ccccc2)ccc1=O (centres unmarked),-46.8
4,Cn1nc(C(=O)N2CCN(c3ccc(F)cc3)CC2)c2c1-c1ccccc1S(=O)(=O)C2,-54.3
5,COc1ccc(C(=S)N2CCN(C)CC2)cc1,-22.8
6,CCOc1ccc(NC(=O)CN(C)C(=O)c2cc([N+](=O)[O-])ccc2N2CCCCC2)cc1OCC,-43.9
7,CSc1ccccc1NC(=O)CSCc1ccc(C)cc1,-7.79
8,CCOC(=O)C1CCCN(Cc2nc(Cc3cccc(F)c3)no2)C1 (centres unmarked),-6.6
9,CN(C)CCCNC(=O)/C(=C\c1ccc(-c2cccc([N+](=O)[O-])c2)o1)NC(=O)c1ccccc1,-81.2
10,COc1ccc(CCNC(=S)N2CCN(S(=O)(=O)c3ccc(Cl)cc3)CC2)cc1,22
11,Cn1c(CN2CCCC2)nc2cc(NC(=O)c3ccco3)ccc21,7.42
12,O=C(CCn1nc(-c2ccc(Cl)cc2)ccc1=O)N1CCC2(CC1)OCCO2,-39.8
13,COCc1cc(C)n(CC(=O)NCC2CCCO2)c(=O)c1C#N (centres unmarked),12
14,O=C(CCC(=O)n1ncc2ccccc21)NCc1ccc(F)cc1,-18.1
15,CCCc1ccc(-c2cc(C(=O)NN3CCOCC3)c3ccccc3n2)cc1,-3.8
16,CC(=O)Nc1ccc(NC(=O)C(C)OC(=O)CCC(=O)c2ccc(F)cc2)cc1 (centres unmarked),-7.13
17,O=C(NC1CCCC1)C(c1ccncc1)N(C(=O)c1ccco1)c1ccccc1 (centres unmarked),-5.61
18,O=Cc1cn(Cc2ccc(Br)cc2)c2ccccc12,15
19,Cl.O=C(CCN1CCOCC1)c1ccccc1,3.53
20,Cc1ccc(NC(=O)CN2CCOCC2)cc1C,14.3
21,O=C(c1ccc(Cl)c(S(=O)(=O)NCc2ccccc2)c1)N1CCN(c2ccccn2)CC1,-50.3
22,Cc1ccc(OCC(=O)N2CCN(c3nnc(-c4ccccc4)c4ccccc34)CC2)cc1,-61.5

row,SMILES,"hERG current change (%, negative = inhibition) at 10uM [%]"
1,Cn1c(-c2ccc(Cl)cc2)cnc1NCc1cc2c(cc1[N+](=O)[O-])OCO2.O=C(O)C(=O)O,-62.6
2,Cc1cccc(CSC2=NCCN2S(=O)(=O)c2ccc(F)cc2)c1,-0.802
3,CCCn1c(=O)n(C)c(=O)c2c(SCC(=O)NCC(c3ccccc3)N(C)C)nc(CC(C)C)nc21 (centres unmarked),-66.1
4,O=C(CN1CCN(CC(=O)Nc2ccc(Cl)cc2)CC1)Nc1ccc(F)cc1,-76.9
5,CN(C)c1ccc(-c2sc(Nc3ccccc3)n[n+]2-c2ccc(F)cc2)cc1.[Cl-],-73.1
6,COc1cc(N(Cc2ccccc2)Cc2ccccc2)c2ncn(C(C)C)c2c1,6.37
7,O=C(c1ccccc1)c1cccc(NC(=O)c2ccc(Br)o2)c1,-61.1
8,CCOC(=O)c1oc2cc(O)c(CC)cc2c(=O)c1-c1cscn1,2.56
9,CC(=O)COc1ccc2c(-c3ccccc3)cc(=O)oc2c1,-1.91
10,CCCNC(=O)/C=C/c1ccc(S(=O)(=O)Nc2ccccc2OC)cc1,-1.75
11,CCOc1ccc(C2=CSC3=NCCN23)cc1[N+](=O)[O-],-75.5
12,Cc1ccc(C)c(-c2ccc(=O)n(Cc3cccc(Br)c3)n2)c1,10.7
13,CCCCC(=O)Nc1cccc(NC(=O)c2ccc3c(c2)OCO3)c1,6.43
14,O=c1[nH]c(=O)n(CCC2=CCCCC2)c(O)c1/C=N/Nc1ccccc1,14.8
15,CCc1ccc(NC(=O)CC2C(=O)N(c3ccc(C)cc3)C(=O)N2C2CC2)cc1 (centres unmarked),-4.46
16,O=C(CN1CCCC1)Nc1ccc(NC(=O)Nc2ccccc2Cl)cc1,-21.5
17,O=C(CN1CCN(Cc2ccccc2)CC1)Nc1ccc([N+](=O)[O-])cc1C(=O)Nc1ccccc1F,-77.5
18,NC(=O)NOCc1ncc(C(F)(F)F)cc1Cl,10.4
19,N#Cc1ccc(C23CC4(C2)[C@H](CN(CC2CCCCC2)[C@@H]4c2ccccc2)C3c2ccccc2)cc1 (some centres unmarked),-13.6
20,CCCCn1c(SCC(=O)Nc2cc(NC(=O)c3ccco3)ccc2C)nc2ccccc2c1=O,-8.62
21,c1ccc(CSc2nnnn2-c2ccccc2)cc1,-3.94
22,CC1CCCN(CCCNC(=O)C2CCCN(c3ncnc4c3nc3n4CCCCC3)C2)C1 (centres unmarked),-4.72

row,SMILES,"hERG current change (%, negative = inhibition) at 10uM [%]"
1,CCCCc1nc2ccccc2c(NC(=O)CN(CC)CC)c1CCC.O=C(O)C(=O)O,-26.8
2,Cc1ccc(OCC(=O)N/N=C\c2ccco2)c(C)c1,-38
3,Cc1ccc(C[n+]2cc(-c3ccc(Cl)cc3)n3c2CCC3)cc1.[Cl-],-51.3
4,O=C(c1cc2ccccc2o1)N1CCC(N2CCC(C(=O)N3CCCC3)CC2)CC1,-55.7
5,CCCN(CC(=O)Nc1ccccc1OC)C(=O)c1cccc(S(=O)(=O)Nc2ccc(OC)cc2)c1,-11.4
6,CCOc1ccc(OCc2cccc(C(=O)Nc3ccc(CN4CCCCC4)cc3)c2)cc1,-63.2
7,O=C(O)/C(=C\c1c(C(=O)O)[nH]c2cc(Cl)cc(Cl)c12)c1ccccc1,13.3
8,COc1ccc(-c2nnc(SCC3CCCO3)n2C)cc1 (centres unmarked),0.931
9,Cc1nc2ccccn2c1C(=O)N/N=C/c1ccc(CNC(=O)C(=O)Nc2ccccc2)o1,-50.3
10,COc1cccc(NC(=O)c2ccc(S(=O)(=O)NCc3cccnc3)cc2)c1,-0.62
11,COc1ccccc1N/C(N)=N/c1nc(C)cc(C)n1,-32.9
12,CN1CCN(c2c(N)c(=O)oc3ccccc23)CC1,-45.2
13,O=C(CCCN1C(=O)/C(=C/c2cccc(Br)c2)SC1=S)NCCCN1CCOCC1,-18.1
14,O=C(NCc1ccc2c(c1)OCO2)c1ccc2c(c1)C(=O)N(CC1CCCO1)C2=O (centres unmarked),2.28
15,Cc1cccc(N2CCN(C(=O)c3nn(C)c4c3CS(=O)(=O)c3ccccc3-4)CC2)c1C,-33.4
16,CC(C)Sc1nc(N2CCOCC2)c2c(c1C#N)CC(C)(C)SC2,5.69
17,COc1cccc(-c2cccc(NC(=O)C3CCN(Cc4ccc(C)o4)CC3)c2)c1,-39.4
18,Cn1c(=O)[nH]c(=O)c2c1nc(NC1CCCC1)n2Cc1ccccc1,15.8
19,CN(C)S(=O)(=O)c1ccc(N2CCCC2)c(C(=O)N2CCN(c3ccc([N+](=O)[O-])cc3)CC2)c1,-76.7
20,Cc1cc(Br)ccc1NC(=O)C1CCN(S(=O)(=O)c2cnc[nH]2)CC1,8.88
21,C#CCNC(=O)C1=C[C@H](c2cn(C(C)=O)c3ccccc23)[C@@H](CCCO)[C@H](OCC)O1,-36.9
22,Cc1c(C(=O)NC2CCCCC2)sc2ncnc(N3CCN(c4ccccc4)CC3)c12,13.7

row,SMILES,"hERG current change (%, negative = inhibition) at 10uM [%]"
1,Cc1c(C(=O)OC(C)CCN(C)C)oc2ccccc12.Cl (centres unmarked),-42.8
2,O=C(Nc1ccccc1N1CCOCC1)c1ccc(Cl)c(S(=O)(=O)NCc2ccco2)c1,-51.8
3,C/C=C(\C)CN1CCCC(N(C)CCc2ccc(OC)c(OC)c2)C1 (centres unmarked),-27.5
4,Cc1c(NS(=O)(=O)c2cc(C(=O)NCc3ccco3)cc(Cl)c2Cl)c(=O)n(-c2ccccc2)n1C,-39.5
5,O=S(=O)(c1ccc(Cl)cc1)c1nc(-c2ccccc2F)oc1NCCCN1CCOCC1,-10.4
6,CN(CCOc1ccccc1)C(=O)C1CCN(C(=O)c2ccc(Cl)cc2)CC1,-47.9
7,O=[N+]([O-])c1ccc(N2CCN(c3ccccc3)CC2)cc1,4.77
8,COc1ccc(-c2oc3cccnc3c2C#CCO)cc1,9.84
9,CN(C)CCN(C(=O)CN1C(=O)c2ccccc2C1=O)c1nc2cc3c(cc2s1)OCCO3.Cl,-53.8
10,COCCNc1oc(-c2ccco2)nc1S(=O)(=O)c1ccccc1,2.69
11,O=C(Nc1ccc(F)c(Cl)c1)c1ccccc1,0.672
12,COc1ccc(NC(=O)c2ccc(-n3cncn3)c([N+](=O)[O-])c2)cc1OC,-2.52
13,CC(C)CSc1nnc2c3ccccc3n(C)c2n1,-11.9
14,CC(O)CNC(=O)C1CCN(Cc2ccc(OCc3ccccc3)cc2)CC1.O=C(O)C(=O)O (centres unmarked),-33.2
15,NC(=O)c1ccc[n+](CC(=O)OCCC23CC4CC(CC(C4)C2)C3)c1.[Cl-],11.8
16,CCC(C)(NC(=O)Cc1c[nH]c2ccccc12)C(=O)NC1CCCCC1 (centres unmarked),2.32
17,C=CCn1c(NCc2ccc(OC)cc2O)nc2ccccc21,-23.1
18,O=C(ONC1=NCCCCC1)c1cccc([N+](=O)[O-])c1,0.994
19,Cc1cc(/C=C2/C(=N)N3C(=NC2=O)SN=C3S(C)(=O)=O)c(C)n1-c1ccccc1,0.917
20,CCCCCCn1c(SCC(=O)c2ccccc2)nc2c1c(=O)[nH]c(=O)n2C,-26
